Measurements: paper PMC7862700, “An all-to-all approach to the identification of sequence-specific readers for epigenetic DNA modifications on cytosine”

Experiments:
Experiment in all cases: DAPPL (digital affinity profiling via proximity ligation, sequencing); 10 mM Tris-HCl pH 7.5, 50 mM NaCl, 1 mM DTT, 4% glycerol, room temperature, 30 min; GST-TFs on glutathione beads, 16-mer random dsDNA library, 0.1% formaldehyde crosslink after washing; high values mean tight binding
FLI1 = molecular target: T1, FLI1 (Homo sapiens, UniProt Q01543 1-452); conditions: protein: recombinant; tags: N-terminal GST; dsDNA, one strand shown
T1 sequence: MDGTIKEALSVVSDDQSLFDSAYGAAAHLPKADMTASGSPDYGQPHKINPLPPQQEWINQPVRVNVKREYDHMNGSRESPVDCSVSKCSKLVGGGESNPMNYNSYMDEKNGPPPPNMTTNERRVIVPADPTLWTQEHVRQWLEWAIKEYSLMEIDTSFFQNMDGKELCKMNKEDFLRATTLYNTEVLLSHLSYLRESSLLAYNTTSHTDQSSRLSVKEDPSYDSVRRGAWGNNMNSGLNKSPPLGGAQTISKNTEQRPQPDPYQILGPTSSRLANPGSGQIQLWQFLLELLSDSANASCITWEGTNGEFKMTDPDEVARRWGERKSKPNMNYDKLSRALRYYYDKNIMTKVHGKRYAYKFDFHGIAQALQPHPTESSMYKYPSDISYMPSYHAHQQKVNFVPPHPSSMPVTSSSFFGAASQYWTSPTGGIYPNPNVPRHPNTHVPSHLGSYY
Summary of the method: (§1)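 Beads coated with glutathione captured GST-fused human transcription factors that had been expressed in yeast, and the factors were then given DNA barcodes and pooled with a tag-only sample. The pools were incubated with 200 nmole of a random double-stranded 16-mer DNA library in Tris/NaCl/DTT/glycerol buffer for 30 min at room temperature, washed, crosslinked with 0.1% formaldehyde and proximity-ligated with BsaI/T4 ligase at 37 °C for 1 h. PCR amplification and Illumina NextSeq500 sequencing came last. Binding signal is each hexamer's read frequency for a factor divided by its frequency for the tag-only sample.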

ELK1 = molecular target: T2, ELK1 (Homo sapiens, UniProt P19419 1-428); conditions: protein: recombinant; tags: N-terminal GST; dsDNA, one strand shown
T2 sequence: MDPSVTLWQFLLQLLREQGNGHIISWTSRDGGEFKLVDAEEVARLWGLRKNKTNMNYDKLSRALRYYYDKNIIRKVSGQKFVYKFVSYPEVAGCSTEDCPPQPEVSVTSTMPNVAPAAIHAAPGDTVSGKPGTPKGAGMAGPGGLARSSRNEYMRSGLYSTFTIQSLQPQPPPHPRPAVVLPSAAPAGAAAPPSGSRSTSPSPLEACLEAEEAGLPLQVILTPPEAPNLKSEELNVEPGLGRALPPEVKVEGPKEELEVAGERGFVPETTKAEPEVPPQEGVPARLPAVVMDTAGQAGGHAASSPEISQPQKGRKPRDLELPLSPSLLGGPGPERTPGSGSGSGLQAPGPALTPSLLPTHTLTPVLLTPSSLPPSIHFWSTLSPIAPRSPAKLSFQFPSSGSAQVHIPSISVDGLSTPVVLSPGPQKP
Summary of the method: as §1

GABPA = molecular target: T3, GABPA (Homo sapiens, UniProt Q06546 1-454); conditions: protein: recombinant; tags: N-terminal GST; dsDNA, one strand shown
T3 sequence: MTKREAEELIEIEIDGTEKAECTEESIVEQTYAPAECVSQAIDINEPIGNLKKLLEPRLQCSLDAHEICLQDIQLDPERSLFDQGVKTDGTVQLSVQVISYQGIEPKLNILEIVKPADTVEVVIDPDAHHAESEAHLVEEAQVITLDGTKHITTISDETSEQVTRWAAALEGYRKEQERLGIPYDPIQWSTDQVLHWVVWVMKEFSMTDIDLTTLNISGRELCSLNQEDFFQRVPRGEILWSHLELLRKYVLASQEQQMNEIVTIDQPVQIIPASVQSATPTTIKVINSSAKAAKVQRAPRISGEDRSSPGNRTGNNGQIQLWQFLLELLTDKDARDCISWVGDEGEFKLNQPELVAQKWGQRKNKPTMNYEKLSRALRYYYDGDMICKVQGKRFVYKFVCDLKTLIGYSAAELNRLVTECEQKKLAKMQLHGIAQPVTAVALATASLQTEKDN
Summary of the method: as §1

ERG = molecular target: T4, ERG (Homo sapiens, UniProt P11308 1-479); conditions: protein: recombinant; tags: N-terminal GST; dsDNA, one strand shown
T4 sequence: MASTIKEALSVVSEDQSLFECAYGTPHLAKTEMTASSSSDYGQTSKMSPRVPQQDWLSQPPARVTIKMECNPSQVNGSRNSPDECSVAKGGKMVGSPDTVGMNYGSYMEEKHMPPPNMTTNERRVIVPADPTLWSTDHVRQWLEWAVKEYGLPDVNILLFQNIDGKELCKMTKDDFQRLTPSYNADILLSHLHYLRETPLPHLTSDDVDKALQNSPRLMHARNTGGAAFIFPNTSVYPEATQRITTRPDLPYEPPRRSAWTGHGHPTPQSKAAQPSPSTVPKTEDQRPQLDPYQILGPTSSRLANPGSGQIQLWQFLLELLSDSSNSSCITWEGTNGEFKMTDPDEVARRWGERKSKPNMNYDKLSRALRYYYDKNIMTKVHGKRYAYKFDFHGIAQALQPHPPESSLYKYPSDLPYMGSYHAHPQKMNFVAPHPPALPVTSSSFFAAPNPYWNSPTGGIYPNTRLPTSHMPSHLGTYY
Summary of the method: as §1

ELF1 = ELF1 (Homo sapiens, UniProt P32519 1-619); conditions: protein: recombinant; tags: N-terminal GST; dsDNA, one strand shown
Summary of the method: as §1

EHF = molecular target: T5, EHF (Homo sapiens, UniProt Q9NZC4 1-300); conditions: protein: recombinant; tags: N-terminal GST; dsDNA, one strand shown
T5 sequence: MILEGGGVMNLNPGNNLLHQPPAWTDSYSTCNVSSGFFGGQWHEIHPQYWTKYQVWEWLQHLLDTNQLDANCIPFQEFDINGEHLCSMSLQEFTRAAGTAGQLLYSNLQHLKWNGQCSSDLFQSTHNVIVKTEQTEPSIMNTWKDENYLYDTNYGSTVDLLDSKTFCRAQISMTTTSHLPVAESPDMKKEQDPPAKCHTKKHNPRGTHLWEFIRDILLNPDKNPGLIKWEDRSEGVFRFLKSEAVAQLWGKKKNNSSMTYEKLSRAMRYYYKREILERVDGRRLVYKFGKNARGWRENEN
Summary of the method: as §1

SPI1 = SPI1 (Homo sapiens, UniProt P17947 1-270); conditions: protein: recombinant; tags: N-terminal GST; dsDNA, one strand shown
Summary of the method: as §1

SPIB = SPIB (Homo sapiens, UniProt Q01892 1-262); conditions: protein: recombinant; tags: N-terminal GST; dsDNA, one strand shown
Summary of the method: as §1

ELK3 = molecular target: T6, ELK3 (Homo sapiens, UniProt P41970 1-407); conditions: protein: recombinant; tags: N-terminal GST; dsDNA, one strand shown
T6 sequence: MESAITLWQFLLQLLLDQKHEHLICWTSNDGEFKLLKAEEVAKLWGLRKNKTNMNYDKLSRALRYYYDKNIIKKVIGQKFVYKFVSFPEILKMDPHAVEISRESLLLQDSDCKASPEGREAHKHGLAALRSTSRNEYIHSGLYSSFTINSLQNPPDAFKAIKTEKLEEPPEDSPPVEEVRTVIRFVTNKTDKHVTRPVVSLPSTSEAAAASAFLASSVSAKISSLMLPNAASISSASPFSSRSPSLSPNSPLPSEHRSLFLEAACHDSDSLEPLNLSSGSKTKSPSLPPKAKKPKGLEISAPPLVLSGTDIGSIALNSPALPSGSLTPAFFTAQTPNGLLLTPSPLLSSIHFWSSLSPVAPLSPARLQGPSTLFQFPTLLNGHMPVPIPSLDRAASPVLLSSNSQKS
Summary of the method: as §1

FEV = molecular target: T7, FEV (Homo sapiens, UniProt Q99581 1-238); conditions: protein: recombinant; tags: N-terminal GST; dsDNA, one strand shown
T7 sequence: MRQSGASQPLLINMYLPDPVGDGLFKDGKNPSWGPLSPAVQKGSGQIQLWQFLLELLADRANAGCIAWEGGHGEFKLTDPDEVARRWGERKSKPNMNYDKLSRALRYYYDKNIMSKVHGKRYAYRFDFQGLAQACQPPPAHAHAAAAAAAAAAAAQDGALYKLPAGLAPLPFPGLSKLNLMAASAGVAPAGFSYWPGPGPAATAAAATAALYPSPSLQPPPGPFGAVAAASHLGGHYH
Summary of the method: as §1

ETV5 = ETV5 (Homo sapiens, UniProt P41161 1-510); conditions: protein: recombinant; tags: N-terminal GST; dsDNA, one strand shown
Summary of the method: as §1

HSF1 = HSF1 (Homo sapiens, UniProt Q00613 1-529); conditions: protein: recombinant; tags: N-terminal GST; chain copies: 3; dsDNA, one strand shown
Summary of the method: as §1

SPIC = molecular target: T8, SPIC (Homo sapiens, UniProt Q8N5J4 1-248); conditions: protein: recombinant; tags: N-terminal GST; dsDNA, one strand shown
T8 sequence: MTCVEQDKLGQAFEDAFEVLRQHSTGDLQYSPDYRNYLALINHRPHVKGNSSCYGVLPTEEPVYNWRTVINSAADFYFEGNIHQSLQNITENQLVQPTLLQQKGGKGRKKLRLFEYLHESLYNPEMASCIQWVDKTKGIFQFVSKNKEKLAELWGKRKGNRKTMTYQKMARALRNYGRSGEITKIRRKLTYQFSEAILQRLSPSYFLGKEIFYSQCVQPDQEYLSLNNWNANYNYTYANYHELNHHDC
Summary of the method: as §1

ELF4 = ELF4 (Homo sapiens, UniProt Q99607 1-663); conditions: protein: recombinant; tags: N-terminal GST; dsDNA, one strand shown
Summary of the method: as §1

ELK4 = molecular target: T9, ELK4 (Homo sapiens, UniProt P28324-2 1-405); conditions: protein: recombinant; tags: N-terminal GST; dsDNA, one strand shown
T9 sequence: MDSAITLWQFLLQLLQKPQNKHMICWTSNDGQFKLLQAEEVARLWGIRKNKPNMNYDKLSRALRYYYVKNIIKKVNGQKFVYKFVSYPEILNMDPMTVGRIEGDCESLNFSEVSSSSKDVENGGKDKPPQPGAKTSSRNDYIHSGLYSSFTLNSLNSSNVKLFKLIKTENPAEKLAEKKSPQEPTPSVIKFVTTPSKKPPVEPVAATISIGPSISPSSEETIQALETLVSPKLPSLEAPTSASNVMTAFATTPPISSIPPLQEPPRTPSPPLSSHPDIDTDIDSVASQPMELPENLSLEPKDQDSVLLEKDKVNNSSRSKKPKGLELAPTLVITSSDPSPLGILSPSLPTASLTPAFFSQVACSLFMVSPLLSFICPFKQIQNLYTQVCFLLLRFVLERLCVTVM
Summary of the method: as §1

ETV2 = molecular target: T10, ETV2 (Homo sapiens, UniProt O00321 1-342); conditions: protein: recombinant; tags: N-terminal GST; dsDNA, one strand shown
T10 sequence: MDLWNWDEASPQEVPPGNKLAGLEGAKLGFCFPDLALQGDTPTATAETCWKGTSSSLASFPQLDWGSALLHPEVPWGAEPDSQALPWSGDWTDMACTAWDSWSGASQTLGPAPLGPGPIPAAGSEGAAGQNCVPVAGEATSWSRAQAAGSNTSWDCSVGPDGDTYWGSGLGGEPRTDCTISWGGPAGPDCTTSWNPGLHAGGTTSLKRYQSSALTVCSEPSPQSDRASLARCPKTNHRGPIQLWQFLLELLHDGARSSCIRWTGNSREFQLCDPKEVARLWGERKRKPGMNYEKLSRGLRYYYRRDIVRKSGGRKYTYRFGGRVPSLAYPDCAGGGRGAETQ
Summary of the method: as §1

ELF3 = molecular target: T11, ELF3 (Homo sapiens, UniProt P78545 1-371); conditions: protein: recombinant; tags: N-terminal GST; dsDNA, one strand shown
T11 sequence: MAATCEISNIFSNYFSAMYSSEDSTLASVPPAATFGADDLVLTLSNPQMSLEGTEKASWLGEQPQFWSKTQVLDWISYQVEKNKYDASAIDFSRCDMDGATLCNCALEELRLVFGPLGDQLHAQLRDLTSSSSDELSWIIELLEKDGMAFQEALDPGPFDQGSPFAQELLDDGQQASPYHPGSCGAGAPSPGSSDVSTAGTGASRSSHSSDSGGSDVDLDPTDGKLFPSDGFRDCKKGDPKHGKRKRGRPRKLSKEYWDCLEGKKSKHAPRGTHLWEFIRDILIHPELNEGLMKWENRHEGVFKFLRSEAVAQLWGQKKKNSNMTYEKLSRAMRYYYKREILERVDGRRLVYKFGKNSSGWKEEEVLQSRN
Summary of the method: as §1

CRX = CRX (Homo sapiens, UniProt O43186 1-299); conditions: protein: recombinant; tags: N-terminal GST; dsDNA, one strand shown
Summary of the method: as §1

ETV1 = ETV1 (Homo sapiens, UniProt P50549 1-477); conditions: protein: recombinant; tags: N-terminal GST; dsDNA, one strand shown
Summary of the method: as §1

CRX, sequence (O43186 whole entry): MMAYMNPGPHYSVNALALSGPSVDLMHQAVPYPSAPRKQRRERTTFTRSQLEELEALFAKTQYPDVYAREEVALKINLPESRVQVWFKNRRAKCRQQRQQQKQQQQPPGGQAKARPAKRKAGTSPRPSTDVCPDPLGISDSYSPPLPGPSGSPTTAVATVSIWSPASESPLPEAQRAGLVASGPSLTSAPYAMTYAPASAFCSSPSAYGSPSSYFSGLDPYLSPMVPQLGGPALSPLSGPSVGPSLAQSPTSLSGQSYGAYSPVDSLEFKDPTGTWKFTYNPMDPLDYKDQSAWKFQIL
ETV1, sequence (P50549 whole entry): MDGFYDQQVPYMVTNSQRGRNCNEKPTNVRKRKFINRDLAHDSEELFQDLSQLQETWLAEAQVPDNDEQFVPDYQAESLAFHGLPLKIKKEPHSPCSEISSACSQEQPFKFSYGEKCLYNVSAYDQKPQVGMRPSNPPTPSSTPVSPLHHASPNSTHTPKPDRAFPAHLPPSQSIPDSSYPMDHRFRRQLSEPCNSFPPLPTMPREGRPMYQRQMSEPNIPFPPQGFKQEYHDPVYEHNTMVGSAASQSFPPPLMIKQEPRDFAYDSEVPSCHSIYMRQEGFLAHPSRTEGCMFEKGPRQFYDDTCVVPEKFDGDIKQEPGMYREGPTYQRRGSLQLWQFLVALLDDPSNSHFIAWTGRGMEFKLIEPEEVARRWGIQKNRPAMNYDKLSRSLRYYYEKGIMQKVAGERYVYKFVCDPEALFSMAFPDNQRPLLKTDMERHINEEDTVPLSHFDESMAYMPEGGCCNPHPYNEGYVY
HSF1, sequence (Q00613 whole entry): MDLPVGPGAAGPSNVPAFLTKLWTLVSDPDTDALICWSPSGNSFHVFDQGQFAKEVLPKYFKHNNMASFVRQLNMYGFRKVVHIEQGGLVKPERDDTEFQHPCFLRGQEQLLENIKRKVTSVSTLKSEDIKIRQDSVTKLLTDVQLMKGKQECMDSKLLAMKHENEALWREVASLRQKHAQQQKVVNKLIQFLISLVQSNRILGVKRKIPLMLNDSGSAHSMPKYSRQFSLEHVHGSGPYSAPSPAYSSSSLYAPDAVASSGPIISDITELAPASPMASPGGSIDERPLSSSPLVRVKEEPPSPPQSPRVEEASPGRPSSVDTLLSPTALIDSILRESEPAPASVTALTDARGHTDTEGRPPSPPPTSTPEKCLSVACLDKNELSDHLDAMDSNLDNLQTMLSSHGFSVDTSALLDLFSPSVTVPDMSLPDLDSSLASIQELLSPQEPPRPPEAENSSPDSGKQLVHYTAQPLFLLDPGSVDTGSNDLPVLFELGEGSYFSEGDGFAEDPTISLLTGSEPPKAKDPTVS
ELF4, sequence (Q99607 whole entry): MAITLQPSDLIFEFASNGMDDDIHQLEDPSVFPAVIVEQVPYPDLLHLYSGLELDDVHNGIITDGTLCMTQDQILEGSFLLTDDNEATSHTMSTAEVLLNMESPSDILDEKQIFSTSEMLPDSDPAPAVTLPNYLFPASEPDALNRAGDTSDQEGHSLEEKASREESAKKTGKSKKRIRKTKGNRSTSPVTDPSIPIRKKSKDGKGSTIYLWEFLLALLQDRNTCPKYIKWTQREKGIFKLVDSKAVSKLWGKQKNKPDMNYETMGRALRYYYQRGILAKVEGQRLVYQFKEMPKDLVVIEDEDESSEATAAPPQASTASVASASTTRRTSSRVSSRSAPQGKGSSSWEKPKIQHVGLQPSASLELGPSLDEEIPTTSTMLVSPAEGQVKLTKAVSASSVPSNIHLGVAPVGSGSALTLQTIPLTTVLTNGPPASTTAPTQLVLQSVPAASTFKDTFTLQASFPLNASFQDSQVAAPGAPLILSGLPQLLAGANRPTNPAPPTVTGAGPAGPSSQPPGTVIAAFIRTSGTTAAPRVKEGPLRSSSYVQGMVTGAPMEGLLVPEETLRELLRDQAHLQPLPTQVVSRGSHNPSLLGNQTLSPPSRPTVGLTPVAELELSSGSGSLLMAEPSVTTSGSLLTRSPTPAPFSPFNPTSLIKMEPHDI
SPIB, sequence (Q01892 whole entry): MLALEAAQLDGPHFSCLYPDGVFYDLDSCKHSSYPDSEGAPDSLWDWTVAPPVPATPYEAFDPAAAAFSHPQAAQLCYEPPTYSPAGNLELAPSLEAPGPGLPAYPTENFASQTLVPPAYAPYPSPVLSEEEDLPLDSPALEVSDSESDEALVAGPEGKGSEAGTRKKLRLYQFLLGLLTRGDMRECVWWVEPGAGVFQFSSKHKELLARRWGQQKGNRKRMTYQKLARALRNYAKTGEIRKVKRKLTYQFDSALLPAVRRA
ETV5, sequence (P41161 whole entry): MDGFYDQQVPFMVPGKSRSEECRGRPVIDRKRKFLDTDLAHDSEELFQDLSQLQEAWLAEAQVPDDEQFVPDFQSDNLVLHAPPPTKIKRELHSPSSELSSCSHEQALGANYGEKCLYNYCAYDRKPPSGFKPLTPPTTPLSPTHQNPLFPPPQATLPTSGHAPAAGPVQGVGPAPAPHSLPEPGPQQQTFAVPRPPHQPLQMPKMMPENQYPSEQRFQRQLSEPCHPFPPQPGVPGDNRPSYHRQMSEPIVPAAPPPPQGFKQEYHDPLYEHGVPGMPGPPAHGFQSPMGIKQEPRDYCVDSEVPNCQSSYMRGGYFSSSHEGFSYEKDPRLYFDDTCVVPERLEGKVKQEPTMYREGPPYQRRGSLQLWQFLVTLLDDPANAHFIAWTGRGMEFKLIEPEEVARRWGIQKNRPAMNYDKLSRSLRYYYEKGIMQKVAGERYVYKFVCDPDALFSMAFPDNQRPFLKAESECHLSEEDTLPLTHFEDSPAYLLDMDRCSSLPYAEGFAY
ELF1, sequence (P32519 whole entry): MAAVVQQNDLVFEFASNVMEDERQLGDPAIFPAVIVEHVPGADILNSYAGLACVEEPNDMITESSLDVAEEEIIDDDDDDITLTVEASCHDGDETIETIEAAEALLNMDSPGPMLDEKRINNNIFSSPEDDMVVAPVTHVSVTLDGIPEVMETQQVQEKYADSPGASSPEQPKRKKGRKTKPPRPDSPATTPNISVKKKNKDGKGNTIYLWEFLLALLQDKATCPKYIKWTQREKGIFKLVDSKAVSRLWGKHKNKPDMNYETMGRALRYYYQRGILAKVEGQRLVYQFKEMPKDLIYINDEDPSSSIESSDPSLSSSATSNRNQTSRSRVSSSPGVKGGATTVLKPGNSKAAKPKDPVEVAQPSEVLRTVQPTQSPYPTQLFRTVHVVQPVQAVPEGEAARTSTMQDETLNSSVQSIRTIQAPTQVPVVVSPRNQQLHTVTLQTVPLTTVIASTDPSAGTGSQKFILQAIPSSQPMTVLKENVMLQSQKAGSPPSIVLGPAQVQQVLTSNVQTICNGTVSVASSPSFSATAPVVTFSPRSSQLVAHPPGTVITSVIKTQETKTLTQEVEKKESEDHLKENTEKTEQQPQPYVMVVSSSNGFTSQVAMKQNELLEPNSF

Sequence: AAACAC
- binding signal (FLI1): 1.25 fold enrichment (6-mer frequency, TF over GST control)
- binding signal (ELK1): 1.33 fold enrichment (6-mer frequency, TF over GST control)
- binding signal (GABPA): 1.24 fold enrichment (6-mer frequency, TF over GST control)
- binding signal (ERG): 1.33 fold enrichment (6-mer frequency, TF over GST control)
- binding signal (ELF1): 1.31 fold enrichment (6-mer frequency, TF over GST control)
- binding signal (EHF): 1.35 fold enrichment (6-mer frequency, TF over GST control)
- binding signal (SPI1): 1.3 fold enrichment (6-mer frequency, TF over GST control)
- binding signal (SPIB): 1.27 fold enrichment (6-mer frequency, TF over GST control)
- binding signal (ELK3): 1.24 fold enrichment (6-mer frequency, TF over GST control)
- binding signal (FEV): 1.31 fold enrichment (6-mer frequency, TF over GST control)
- binding signal (ETV5): 1.24 fold enrichment (6-mer frequency, TF over GST control)
- binding signal (HSF1): 1.09 fold enrichment (6-mer frequency, TF over GST control)
- binding signal (SPIC): 1.24 fold enrichment (6-mer frequency, TF over GST control)
- binding signal (ELF4): 1.34 fold enrichment (6-mer frequency, TF over GST control)
- binding signal (ELK4): 1.27 fold enrichment (6-mer frequency, TF over GST control)
- binding signal (ETV2): 1.36 fold enrichment (6-mer frequency, TF over GST control)
- binding signal (ELF3): 1.33 fold enrichment (6-mer frequency, TF over GST control)
- binding signal (CRX): 1.05 fold enrichment (6-mer frequency, TF over GST control)
- binding signal (ETV1): 1.26 fold enrichment (6-mer frequency, TF over GST control)
